From PubChem BioAssay (NCATS) come the findings set out here.

For assay [1], the target named is Calcium and integrin-binding protein 1 (Homo sapiens) (UniProt Q99828). As to the kind of experiment: Primary qHTS for Identification of Calcium Integrin Binding Protein 1 (CIB1) Competitor (AID 1508620).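 Further: GST tagged CIB1 binding a fluorescein labelled alphaIIb integrin peptide tracer; top concentration of the series differs between compounds.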 Particulars: CIB1-GST / FITC-alphaIIb peptide fluorescence polarization; series mostly up to 114 µM. An outline of the steps:
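Fluorescence polarization competition: GST-tagged CIB1 (1 uM final) preincubated with compound 15 min at room temperature, then FITC-labelled alphaIIb peptide (100 nM final) added. After 15 min at room temperature, polarization read at Ex 480/Em 540.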
(In general: In qHTS, concentration-response curves come from the screen itself.)

A short description of assay [2]: Primary qHTS for inhibitors of nuclear receptor binding SET domain protein 2 (NSD2) in an isogenic RCH-ACV NSD2 p.E1099K mutant (9B) (AID 1645876). Further: nearly all actives have a fitted effect of over 70% in size. Further: potency means the concentration at half of the fitted maximal effect. Particulars: RCH-ACV (leukaemia line) NSD2 E1099K (9B) viability, CellTiter-Glo, 72 h; series mostly up to 44.9 µM.

Results filed as inconclusive are left out. Where a call stands in place of a potency, no number is given. Calls of active or inactive are those of the source. The call rests on the fitted dose curve; in most records, active means well fitted inhibition curve with a large enough effect; inconclusive means small, poorly fitted or top-dose-only effect; inactive means flat fitted curve, though single readings scatter.

Chain of Calcium and integrin-binding protein 1 (Homo sapiens) (Q99828 whole entry, looked up): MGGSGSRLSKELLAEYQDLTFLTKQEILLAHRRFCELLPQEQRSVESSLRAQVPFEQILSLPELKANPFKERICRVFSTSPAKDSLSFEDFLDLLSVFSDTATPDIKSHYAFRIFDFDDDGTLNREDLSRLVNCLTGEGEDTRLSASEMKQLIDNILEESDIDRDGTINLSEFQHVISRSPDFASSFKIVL

With `COCC1OC(OC(C)(C)C2CCC3(C)C=C(C4CCC5C4(C)CC(O)C4OC(C(C)(C)OC6OC(CO)C(O)C(O)C6NC(C)=O)CCC45C)CCC3O2)C(NC(C)=O)C(O)C1O` (stereo unspecified), in assay [1], the Potency entry is “inactive”. In addition, the activity change, negative = viability loss in assay [2] is 1.46% [at 9.23 µM] (inactive).
As to `C[C@H]1CC(=O)Nc2cccc(-c3cnn(C(C)(C)C)c3)c2N1`, the Potency result in assay [1] and in assay [2] was “inactive” in each case.
As for `C[C@H]1C(=O)N2c3ccccc3[C@@]3(O)C[C@@H]4C(=O)N[C@](C)(c5nc6ccccc6c(=O)n54)N1[C@@H]23`, the Potency entry in assay [1] and in assay [2] was “inactive” in each case.
For the compound `CC1OC(OC2C(C)OC(OC3C(O)C(CO)OC(O[C@H]4CC[C@@]5(C)C(CC[C@]6(C)C5CC=C5C7[C@@H](C)[C@H](C)CC[C@]7(C(=O)O)CC[C@]56C(=O)O)C4(C)C)C3O)C(O)C2O)C(O)C(O)C1O` (stereo partly specified), the Potency entry in assay [1] is “inactive”. Moreover, the activity change, negative = viability loss in assay [2] was -0.763% [at 9.23 µM] (inactive).
In the case of `CO[C@H]1/C=C/C=C/C=C/C[C@H](OC(=O)[C@@H](C)NC(=O)C2CCCCC2)[C@H](C)[C@@H](O)/C(C)=C/CCc2cc(O)cc(c2)NC(=O)C1`, the Potency entry in assay [1] is “inactive”. In addition, the Potency in assay [2] was 0.342 µM (active).
In the case of `O=C(O)CC(=O)OC[C@H]1O[C@@H](Oc2ccc3c(c2)OC[C@H]2c4cc5c(cc4O[C@@H]32)OCO5)[C@H](O)[C@@H](O)[C@@H]1O`, the Potency result in assay [1] and in assay [2] was “inactive” each time.
As to `CC1=C2C3OC(=O)C(C)C3(O)CCC2(C)CCC1O` (stereo unspecified), the Potency result in assay [1] and in assay [2] was “inactive” throughout.
In the case of `CC(=O)OC1C(=O)C2(C)C(O)CC3OCC3(OC(C)=O)C2C(OC(=O)c2ccccc2)C2(O)CC(OC(=O)C(O)C(NC(=O)c3ccccc3)c3ccccc3)C(C)=C1C2(C)C` (stereo unspecified), the Potency entry in assay [1] was “inactive”. The Potency in assay [2] was 0.0052 µM (active).
